Hit rate of the full screen: of about 69,000 compounds, about 8,600 (12%) showed an effect of 50% or more. The sample as a whole holds a higher share of strong results than the screen did.

In the test the test system is Plasmodium berghei. The test is described as follows: Screen against P. berghei liver stage (PbLuc), transformed with Luciferase, at 10uM. It is filed as functional, HepG2. The note with it: tested at 10 uM.
For `COC(=O)c1cccn1C1CCN(S(=O)(=O)c2ccccc2)CC1`, the INHIBITION was 19.5%.
As for `CC(C)C(=O)N1CCN(c2ncnc3cc4c(cc23)OCCO4)CC1`, the INHIBITION is 2.69%.
To `O=C(O)c1cc2c(nc1N1CCOCC1)CCN(C1CCOC1)CC2` (stereo not drawn) belongs -12.1%.
With `O=C(c1ccc(F)cc1)N1CC[C@H]2[C@H]1CCN2CC1CC1`, the INHIBITION stood at -12.2%.
On to `COC(=O)[C@H](CCSC)NC(=O)Cn1ccc2c(Cl)cccc21`, for which the INHIBITION is reported as 25%.
For the compound `CN(c1ccncn1)C1CC2(CCN(C(=O)Cc3cccs3)C2)C1` (stereo not drawn), the INHIBITION is listed as 51.5%.
To `CO[C@H]1CN(C(=O)OC(C)(C)C)CC1NCc1ccco1` (stereo partly drawn) belongs 74%.
To `CCN1CCC2(CC1)CC(COC)N(Cc1csc(C)n1)C2` (stereo not drawn) belongs 8.85%.
Consider `O=C(c1ccncc1)N(CCO)Cc1cc(Br)ccc1F`, for which the INHIBITION is 35.6%.
`O=C(C1CCOCC1)N1C[C@@H]2[C@@H](C1)OCC(=O)N2Cc1ccncc1`: the INHIBITION is -46.5%.
Take `COc1cccc(OC)c1C(C(=O)O)N(C)Cc1c(C)n[nH]c1C` (stereo not drawn): the INHIBITION stood at 53.3%.
To `COC1CC2(CCN(Cc3ccc4c(c3)OCO4)CC2)C1` belongs 37.4%.
In the case of `CC(=O)c1c(C)nn(CC(=O)N2Cc3cnc(CC(C)C)nc3C2)c1C` it was 27.9%; in that of `CCS(=O)(=O)N1CCCn2nnc(CNC(C)=O)c2C1`, 52.1%.
To `Fc1ccc(N2CCC3(CC2)CC(OCc2cccnc2)CO3)cc1` (stereo not drawn) belongs 33.4%; to `COc1ccc(CCC2CCCCN2)cc1` (stereo not drawn), 49.6%; to `CC(=O)N[C@H]1CCO[C@@H](c2cccc(NC(=O)Cc3ccccc3)c2)C1`, 13.205%.
For `CCC1CN(C(=O)Cc2coc(-c3ccccc3)n2)CCO1` (stereo not drawn), the INHIBITION was 7.4%.
In the case of `Cc1ccc(NC2COC3(CCN(CC(C)C)CC3)C2)nn1` (stereo not drawn) it was 46.7%; in that of `CC(C)N1CCC(C(=O)N2CCN(c3cccc(C(=O)O)c3)CC2)CC1`, 43.9%.
`CC(C)(C)c1cnc(CN2CCC(CN3CCOCC3)CC2)o1`: the INHIBITION was 66.3%.
In the case of `CC(=O)NCCOc1c(Cl)cccc1Cl` it was 22%; in that of `Cc1nnc(SCCC(=O)N(C)Cc2ccc(F)cc2Cl)[nH]1`, 51.1%.
With `COCC(=O)N1CCCC1c1nccnc1Nc1nc(C)cs1` (stereo not drawn), the INHIBITION turned out to be 39.7%.
In the case of `Cc1ncn(CCNC(=O)Nc2ccc(F)c(Cl)c2)c(=O)c1C`, the INHIBITION worked out at 20.9%.
In the case of `CC1CCC2(CC1)Nc1ccccc1CO2` (stereo not drawn), the INHIBITION is recorded as 29.7%.
To `CC(c1cccc(-c2nccn2CCc2cn[nH]c2)c1)N(C)C` (stereo not drawn) belongs 85.9%; to `Cc1cc(N2CCC(N(C)C(=O)c3ccc(C#N)cc3)CC2)nc(C)n1`, 81.1%; to `Cn1cc(CN(Cc2ccccc2)Cc2ccccn2)cn1`, 1.62%.
Turning to `Cc1nc(C)n(CC2CN(Cc3ccccc3OC(C)C)CCO2)n1` (stereo not drawn), the INHIBITION was found to be 26.5%.
To `Oc1ccccc1CN1CCC(n2cc(-c3ccc(F)cc3)nn2)CC1` belongs 55%; to `c1cncc(C2CC3(CCN(c4cnccn4)CC3)c3ccccc32)c1` (stereo not drawn), 54.1%; to `O=C(Nc1nccs1)NC1CCN(CC2CCCC2)CC1`, 21.45%.
For `Cc1cc(C(=O)N2CCC3(CC2)c2nc[nH]c2CCN3CC(C)C)no1`, the INHIBITION is listed as 20.4%.
To `COc1ccc(C(=O)N2CCC(Oc3ccc(C)cc3)(C(=O)O)CC2)o1` belongs 14.3%.
To `Cc1noc(NS(=O)(=O)c2ccc(Cl)s2)c1C` belongs 44.7%; to `CCN(C(=O)COc1nc(C(C)(C)C)no1)C1CC1`, -1.75%.
Take `CC(=O)NCCNC(=O)c1sccc1Br`: the INHIBITION is on record as 28.5%.
In the case of `COc1cccc(C(=O)N(C)C(C)c2c(C)n[nH]c2C)c1OC` (stereo not drawn) it was 12.6%.
Consider `CC(CN1CCCC1=O)NC(=O)NCc1ccccc1-n1cccn1` (stereo not drawn), for which the INHIBITION was determined as 48.6%.
For the compound `O=C1CC2(CCN(Cc3ccc(-c4ccccc4)s3)C2)C(=O)N1` (stereo not drawn), the INHIBITION is 21.2%.
To `CN(Cc1ccccn1)C(=O)CNC(=O)N1CCc2ccccc2C1` belongs 21.2%.
To `CCn1cc(C(=O)N2CCCC3(CCC(=O)N(CCC(C)C)C3)C2)cn1` (stereo not drawn) belongs -47.8%.
On to `CS(=O)(=O)NCc1nnc2n1CCN(Cc1ccc(F)cc1)C2`, for which the INHIBITION came to 15.9%.
In the case of `CCOCCCNc1cc(C)nn2cnnc12` it was 25.3%.
To `COc1ccc2ncn(Cc3ncc[nH]3)c(=O)c2c1` belongs -64.3%; to `CC(C)c1nn(C)cc1CNC1CCOc2ccccc21` (stereo not drawn), 31.8%; to `CN(CCOc1cccc(F)c1)CC(=O)Nc1ccncc1`, 21.55%.
In the case of `COc1nn(C)c2c1CCCN(C(=O)c1cnccn1)C2` it was 18.6%; in that of `Cc1cncc(Oc2ccc(CO)cc2)n1`, 44.3%; in that of `CCOCCCNC(=O)C(C)n1cc(Br)cn1` (stereo not drawn), 5.05%.
With `CC(c1nnc(-c2cccs2)o1)N1CCc2cncnc2C1` (stereo not drawn), the INHIBITION is -18.5%.
On to `Cc1cnn(-c2cccc(N3CCCCC3)n2)c1`, for which the INHIBITION is on record as 39.3%.

These data come from ChEMBL document CHEMBL4513216, “Probing the Open Global Health Chemical Diversity Library for Multistage-Active Starting Points for Next-Generation Antimalarials” (ACS Infect Dis, 2020).
